Inconclusive results are not listed. Activity calls are given as the source filed them. Unless noted, calls come from the whole dose curve; as a rule, active = well fitted curve in the direction sought with a large enough effect in the repeat runs; inconclusive = weak or mixed curves; inactive = no such curve, though single readings can be large; an effect the other way counts as inactive or inconclusive.
How the values were obtained:
[1] = qHTS assay to identify small molecule agonists of H2AX - cell viability counter screen (AID 1224847; calls by dose curve;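 note: wild-type CHO-K1 cells; top concentration of the series differs between compounds; nearly all actives have a fitted effect of over 30% in size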)
Summary of the method: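 CHO-K1 wt, 1000 cells/well, o/n 37C; cpds 15 conc, 3 h 37C, 0.76% DMSO; CellTiter-Glo, 30 min RT, luminescence.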

[2] = qHTS RealTime-Glo MT Cell Viability Assay in HepG2 cells - 24 hour (AID 1224867); note: nearly all actives have a fitted effect of over 50% in size
Summary of the method: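 HepG2 cells were seeded at 600 cells/well together with NanoLuc luciferase and a cell-permeant prosubstrate, preincubated 5 h at 37 C/5% CO2, then pin-dosed with compounds in DMSO. Nonlytic luminescence from viable cells was read at each time point.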

[3] = qHTS RealTime-Glo MT Cell Viability Assay in HEK293 cells - 32 hour (AID 1224868); note: top concentration of the series differs between compounds; nearly all actives have a fitted effect of over 50% in size
Summary of the method: (§1)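 HEK293 cells were seeded at 600 cells/well together with NanoLuc luciferase and cell-permeant prosubstrate, preincubated 5 h at 37 C/5% CO2, then given compound in DMSO by pintool. Luminescence from viable-cell prosubstrate reduction was read repeatedly over 40 h.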

[4] = A CellTox Green Cytotoxicity Assay to monitor cytotoxicity in HEK293 cells - 0 hour (AID 1224869); note: nearly all actives have a fitted effect of over 50% in size
Summary of the method: (§2)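 HEK293 cells premixed with CellTox Green dye were seeded at 600 cells/well and left 5 h at 37 C/5% CO2 before pin transfer of 23 nL compound in DMSO. Fluorescence from dye bound to dead-cell DNA was read during 40 h treatment.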

[5] = qHTS RealTime-Glo MT Cell Viability Assay in HepG2 cells - 40 hour (AID 1224870); note: nearly all actives have a fitted effect of over 50% in size
Summary of the method: (§3)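 Real-time viability: cells seeded at 600 per well together with NanoLuc and cell-permeant prosubstrate, compounds added after 5 h incubation. Luminescence tracked at 0, 8, 16, 24, 32 and 40 h of exposure.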

[6] = A CellTox Green Cytotoxicity Assay to monitor cytotoxicity in HEK293 cells - 40 hour (AID 1224871); note: nearly all actives have a fitted effect of over 45% in size
Summary of the method: as §2

[7] = qHTS RealTime-Glo MT Cell Viability Assay in HepG2 cells - 8 hour (AID 1224873); note: nearly all actives have a fitted effect of over 55% in size
Summary of the method: as §3

[8] = qHTS RealTime-Glo MT Cell Viability Assay in HEK293 cells - 16 hour (AID 1224872)
Summary of the method: as §1

[9] = qHTS assay to identify small molecule antagonists of the estrogen related receptor (ERR) signaling pathway from Tox21 library (AID 1224848); note: nearly all actives have a fitted effect of over 50% in size
Summary of the method: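 Antagonist-mode screen of the Tox21 10K library in an NTP-provided ERR reporter cell line; 18 h compound exposure at 37 C, luminescence measured with ONE-Glo.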

[10] = qHTS assay to identify small molecule agonists of the estrogen related receptor (ERR) signaling pathway from Tox21 library (AID 1224849; calls by dose curve; note: nearly all actives have a fitted effect of over 15% in size); conditions: ERR reporter cell line, ONE-Glo luciferase, 18 h
Summary of the method: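 ERR reporter cell line (NTP) seeded, rested 6 h at 37 C/5% CO2, then pinned with Tox21 compounds in DMSO. After 18 h at 37 C, ONE-Glo luciferase luminescence was read following 30 min at room temperature.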
% is set by controls: 0 for no effect and ±100 for the full control effect.

OCc1cccnc1
inactive: Potency [1] | outcome [2] | Potency [3] | outcome [4] | outcome [5] | Potency [6] | outcome [7]

O=C(O)c1cc(=O)c2c(OCC(O)COc3cccc4oc(C(=O)O)cc(=O)c34)cccc2o1
inactive: Potency [1] | outcome [2] | Potency [3] | outcome [4] | outcome [5] | Potency [6] | outcome [7]

CC(C)c1ccc(S(=O)(=O)O)cc1
inactive: Potency [1] | outcome [2] | Potency [3] | outcome [4] | outcome [5] | Potency [6] | Potency [8] | outcome [7]

CC(=O)CC(=O)Nc1ccccc1
inactive: Potency [1] | outcome [2] | Potency [3] | outcome [4] | outcome [5] | Potency [6] | Potency [8] | outcome [7]

CCCCOC(=O)COc1ccc(Cl)cc1Cl
inactive: Potency [1] | outcome [2] | Potency [3] | outcome [4] | outcome [5] | Potency [6] | outcome [7]

O=c1[nH]c(=O)n([C@H]2CCCO2)cc1F
inactive: Potency [1] | outcome [2] | Potency [3] | outcome [4] | outcome [5] | Potency [6] | Potency [8] | outcome [7]

O=C1CCC(N2C(=O)c3ccccc3C2=O)C(=O)N1 (stereo not given)
inactive: Potency [1] | outcome [2] | Potency [3] | outcome [4] | outcome [5] | Potency [6] | Potency [8] | outcome [7]

O=C(OCCOCCOC(=O)c1ccccc1)c1ccccc1
inactive: Potency [1] | outcome [2] | outcome [4] | outcome [5] | Potency [6] | outcome [7]

C[Si](O[Si](C)(C)C)O[Si](C)(C)C
inactive: Potency [1] | outcome [2] | Potency [3] | outcome [4] | outcome [5] | Potency [6] | outcome [7]

C#CCN(C)Cc1ccccc1
inactive: Potency [1] | outcome [2] | Potency [3] | outcome [4] | outcome [5] | Potency [6] | Potency [8] | outcome [7]

CCN(CC)c1ccc(C(=O)c2ccccc2C(=O)O)c(O)c1
inactive: Potency [1] | outcome [2] | Potency [3] | outcome [4] | outcome [5] | Potency [6] | outcome [7]

O=[N+]([O-])c1ccc(/C=C/c2ccc([N+](=O)[O-])cc2S(=O)(=O)O)c(S(=O)(=O)O)c1
inactive: Potency [1] | outcome [2] | Potency [3] | outcome [4] | outcome [5] | Potency [6] | Potency [8] | outcome [7]

C[C@H]1C[C@H]2[C@@H]3CCC4=CC(=O)C=C[C@]4(C)[C@@]3(F)[C@@H](O)C[C@]2(C)[C@@]1(O)C(=O)CO
inactive: Potency [1] | outcome [2] | Potency [3] | outcome [4] | outcome [5] | Potency [6] | outcome [7]

C/C=C1/CC2C=CC1C2 (stereo not given)
inactive: Potency [1] | outcome [2] | Potency [3] | outcome [4] | outcome [5] | Potency [6] | outcome [7]

c1ccc2scnc2c1
inactive: Potency [1] | outcome [2] | Potency [3] | outcome [4] | outcome [5] | Potency [6] | outcome [7]

CCCCN(CCCC)CCCC
inactive: Potency [1] | outcome [2] | Potency [3] | outcome [4] | outcome [5] | Potency [6] | Potency [8] | outcome [7]

O=C(O)CCCCCCCCCCC(=O)O
inactive: Potency [1] | outcome [2] | Potency [3] | outcome [4] | outcome [5] | Potency [6] | Potency [8] | outcome [7]

CCCCCCCC(=O)OC
inactive: Potency [1] | outcome [2] | Potency [3] | outcome [4] | outcome [5] | Potency [6] | Potency [8] | outcome [7]

OCCOCCN1CCN(C2=Nc3ccccc3Sc3ccccc32)CC1
inactive: Potency [1] | outcome [2] | Potency [3] | outcome [4] | outcome [5] | Potency [6] | outcome [7]

COc1ccc2cc([C@H](C)C(=O)O)ccc2c1
inactive: Potency [1] | outcome [2] | Potency [3] | outcome [4] | outcome [5] | Potency [6] | Potency [8] | outcome [7]

O=C(O)CC(C(=O)O)C(CC(=O)O)C(=O)O (stereo not given)
inactive: Potency [1] | outcome [2] | Potency [3] | outcome [4] | outcome [5] | Potency [6] | outcome [7]

C[C@H]1C[C@@H]2[C@H]([C@@H](O)C[C@@]3(C)[C@H]2CC[C@]3(O)C(=O)CO)[C@@]2(C)C=CC(=O)C=C12
inactive: Potency [9] | activity change, positive = activation ([10]; at 42.5 µM (top of the series)) -3.14% | activity change, positive = activation ([10]; at 92.4 µM (top of the series)) -13.3% | outcome [2] | Potency [3] | outcome [4] | outcome [5] | Potency [6] | Potency [8] | outcome [7]

CCc1ccc(CCOc2ccc(CC3SC(=O)NC3=O)cc2)nc1 (stereo not given)
inactive: Potency [1] | outcome [2] | Potency [3] | outcome [4] | outcome [5] | Potency [6] | outcome [7]

O=C(O)c1ccc(C(=O)O)cc1
inactive: Potency [1] | outcome [2] | Potency [3] | outcome [4] | outcome [5] | Potency [6] | Potency [8] | outcome [7]

CC1CCC2CC1C2(C)C (stereo not given)
inactive: Potency [1] | outcome [2] | Potency [3] | outcome [4] | outcome [5] | Potency [6] | outcome [7]

O=S(=O)(O)c1ccc2ccccc2c1
inactive: Potency [1] | outcome [2] | Potency [3] | outcome [4] | outcome [5] | Potency [6] | Potency [8] | outcome [7]

CN(C)CCC(c1ccccc1)c1ccccn1 (stereo not given)
inactive: Potency [1] | outcome [2] | Potency [3] | outcome [4] | outcome [5] | Potency [6] | outcome [7]

O=C(O)c1ccc2c(c1)C(=O)OC2=O
inactive: Potency [1] | outcome [2] | Potency [3] | outcome [4] | outcome [5] | Potency [6] | outcome [7]
